About 83,000 compounds went through this panel and 20% of them were active in at least one assay; those are over-represented in the sample as a whole.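 Testing used 96-well plates and a 48-hour single-concentration exposure. Example: -40 means 40% of the starting cells died.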 Active and inactive are the calls of the source. How the source made its calls: active means growth percent below 10; inactive means the rest.
What was measured:
Assay in all cases: NCI-60 one-dose screen, 48 h (100 = growth as untreated, 0 = no growth, -100 = all killed)
Conditions in all cases: 10 µM unless noted
[1] = tested on: HCT-15 colon
[2] = tested on: HT29 colon
[3] = tested on: SNB-75 CNS
[4] = tested on: SNB-19 CNS
[5] = tested on: U251 CNS
[6] = tested on: PC-3 prostate
[7] = tested on: SK-MEL-5 melanoma
[8] = tested on: UACC-62 melanoma
[9] = tested on: LOX IMVI melanoma
[10] = tested on: SK-MEL-28 melanoma

Measured: growth

COC(=O)c1cc2c(/C=C3/NC(=S)NC3=O)coc2n1C
inactive: [1] 90.3% | [2] 116% | [3] 79.4% | [4] 101% | [5] 70.7% | [6] 66.7% | [7] 96.5% | [8] 86.6% | [9] 98.2% | [10] 97%

C[C@@H]1CN(c2nc3c(cc2F)c(=O)c(C(=O)O)cn3C(C)(C)C)C[C@H](C)N1
inactive: [1] 106% | [2] 95.8% | [3] 114% | [4] 106% | [5] 103% | [6] 89.1% | [7] 92.4% | [8] 90% | [9] 90.5%

O=C(O)C1C(c2ccccc2)c2ccccc2C(O)C1CO (stereo not given)
inactive: [1] 98.2% | [2] 106% | [3] 80.7% | [4] 99.8% | [5] 105% | [6] 91.5% | [7] 107% | [8] 95.3% | [9] 103% | [10] 111%

CCNCCCn1c2c(c3ccc(F)cc3c1=O)C(=O)c1cc(OC)cnc1-2
active: [1] 2.25% | [2] -14.9% | [3] -18.2% | [5] -25.8% | [6] -3.56% | [7] -99.1% | [8] -34.5% | [9] -64.9%
inactive: [4] 12.1%

CCCCc1n(Cc2ccc3ccccc3c2)cc[n+]1Cc1ccc2ccccc2c1
inactive: [1] 49.5%
active: [2] -34.4% | [3] -18% | [4] -22.9% | [5] -46.5% | [6] -29.7% | [7] -97.8% | [8] -85.9% | [9] -88.2%

Cc1ccc(N/N=C(/C(=O)c2ccc(Cl)cc2)c2nc(C)cc(=O)[nH]2)cc1
inactive: [1] 111% | [2] 111% | [3] 116% | [4] 104% | [5] 103% | [6] 95% | [7] 82.5% | [8] 90.8% | [9] 92.6%

O=C(C(=O)c1cc(Br)ccc1O)c1cc(Br)ccc1O
inactive: [1] 54% | [2] 93.7% | [3] 59.8% | [4] 37.9% | [5] 43.6% | [6] 46.5% | [7] 14.7% | [8] 11.7% | [9] 39.1% | [10] 51.1%

COc1cc(/C=C/C(=O)CC(=O)/C=C/c2ccc(OC(=O)C3C4CC5CC(C4)CC3C5)c(OC)c2)ccc1OC(=O)C1C2CC3CC(C2)CC1C3 (stereo not given)
inactive: [1] 135% | [2] 105% | [3] 107% | [4] 106% | [5] 111% | [6] 82.8% | [7] 110% | [8] 114% | [9] 108% | [10] 131%

CC(C)Sc1nc(Cl)c(C#N)c(-c2ccc(F)cc2)n1
inactive: [1] 87.4% | [2] 103% | [3] 97.3% | [4] 113% | [5] 92.9% | [6] 106% | [7] 100% | [8] 102% | [9] 70.2% | [10] 119%

CCOC(=O)/C=C1/SC(=Nc2ccc(C#N)cc2)N(Cc2ccco2)C1=O
active: [1] -4.1% | [9] -73.2%
inactive: [2] 35% | [3] 83.3% | [4] 67.1% | [5] 59.8% | [6] 20.2% | [7] 62.5% | [8] 35.5%

Cn1c(=O)c2[nH]c(=S)n(Cc3ccccc3)c2n(C)c1=O
inactive: [1] 102% | [2] 111% | [3] 84.9% | [4] 99.1% | [5] 110% | [6] 98.2% | [7] 102% | [8] 91.8% | [9] 88.1% | [10] 122%

O=c1oc2c(cc1-c1ccc([N+](=O)[O-])cc1)C(O)Oc1ccccc1-2 (stereo not given)
inactive: [1] 92.2% | [2] 99.9% | [3] 111% | [4] 83.4% | [5] 97.6% | [6] 57.5% | [7] 80.4% | [8] 78.7% | [9] 98.9% | [10] 99.4%

O=c1c2ccccc2c2nccn2c2cc(Cl)ccc12
inactive: [1] 129% | [2] 83.8% | [3] 73.3% | [4] 119% | [5] 105% | [6] 72.5% | [7] 72.6% | [8] 129% | [9] 95.4% | [10] 96.8%

Source: PubChem BioAssay (NCI)
